The source made the active and inactive calls. Unless noted, the rule behind the calls is not given here.
How the values were obtained:
[1] = compound effects on lung adenocarcinoma cell viability – A549, calcein-AM fluorescence, 48 h, basal, profiling panel (AID 1162); conditions: higher = more signal; note: test concentration not given here
[2] = compound effects on differentiated 3T3-L1 adipocyte viability – cell-based, 3T3-L1 adipocytes, calcein-AM fluorescence, 48 h, basal, profiling panel (AID 1163); conditions: 3T3-L1 adipocytes viability, higher = more signal; note: test concentration not given here
[3] = compound effects on hepatocellular carcinoma cell viability – HepG2, calcein-AM fluorescence, 48 h, basal, profiling panel (AID 1164); conditions: higher = more signal; note: test concentration not given here
[4] = compound effects on multiple myeloma cell viability – MM1S, calcein-AM fluorescence, 48 h, basal, profiling panel (AID 1165); conditions: higher = more signal; note: test concentration not given here
[5] = calcein-AM signal in unstimulated myeloma cells – cell-based, calcein-AM fluorescence, 48 h, PK04 Diversity Set, profiling panel (AID 1166); conditions: RPMI8226 myeloma viability, higher = more signal;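 note: cells grown under basal conditions without added stimulus; test concentration not given here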
[6] = JC-1 mitochondrial signal, unstimulated HepG2 cells – cell-based, JC-1 fluorescence, 24 h, 100 nL compound, profiling panel (AID 1167); conditions: HepG2 mitochondrial potential, higher = more signal; note: test concentration not given here
[7] = JC-1 mitochondrial signal, unstimulated adipocytes – cell-based, JC-1 fluorescence, 3T3-L1 adipocytes, 24 h, 100 nL compound, profiling panel (AID 1168); conditions: JC-1 mitochondrial fluorescence, higher = more signal, called active from +8 up or from −8 down; note: test concentration not given here
[8] = JC-1 mitochondrial signal, unstimulated myeloma cells – cell-based, JC-1 fluorescence, RPMI8226, 24 h, 100 nL compound, profiling panel (AID 1169); conditions: JC-1 mitochondrial potential fluorescence, higher = more signal; note: test concentration not given here
[9] = JC-1 mitochondrial signal, unstimulated MM1S myeloma – cell-based, JC-1 fluorescence, 24 h, 100 nL compound, profiling panel (AID 1170); conditions: MM1S mitochondrial potential, higher = more signal; note: test concentration not given here
[10] = resazurin metabolic signal in A549 cells – cell-based, resazurin fluorescence, 24 h, PK04 Diversity Set, profiling panel (AID 1171); conditions: A549 viability, higher = more signal, called active from +8 up or from −8 down; note: test concentration not given here
[11] = resazurin metabolic signal in HepG2 cells – cell-based, resazurin fluorescence, 24 h, PK04 Diversity Set, profiling panel (AID 1172); conditions: HepG2 viability, higher = more signal; note: test concentration not given here
[12] = budding yeast growth changes without added modifier – OD600, strain BY4716, 24 h, basal condition, primary screen (AID 1173); conditions: S. cerevisiae BY4716 growth, OD600, 24 h; higher = more signal, called active from +8 up or from −8 down
[13] = viability profiling in MM1S myeloma cells – cell-based, resazurin fluorescence, basal, 24 h, PK04 Diversity Set, profiling panel (AID 1174); conditions: higher = more signal, called active from +8 up or from −8 down; note: test concentration not given here
[14] = target: Dihydroorotate dehydrogenase (quinone), mitochondrial (Plasmodium falciparum (isolate 3D7)) (UniProt Q08210); assay: inhibition of P. falciparum DHODH – biochemical, C-terminal His tag, absorbance 600 nm, primary screen (AID 1175); conditions: PfDHODH enzyme, DCIP absorbance 600 nm; higher = more signal, called active from +8 up or from −8 down;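 note: recombinant parasite enzyme with a five histidine tag at its C terminus; test concentration not given here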
[15] = inhibition of PAO1 biofilm formation – strain PAO1, LB-PBS medium, absorbance 600 nm, primary screen (AID 1176); note: test concentration not given here; conditions: P. aeruginosa PAO1 growth/biofilm, A600, 12 h; higher = more signal
[16] = growth modulation of vineyard yeast isolate – strain RM11-1a, OD600, basal, 24 h, primary screen (AID 1177);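 note: cultures grown under basal conditions with no added stressor; test concentration not given here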; conditions: S. cerevisiae RM11-1a growth, OD600, 24 h; higher = more signal, called active from +8 up or from −8 down
[17] = growth of efflux-deficient E. coli DRC39 – strain DRC39, OD650, 24 h, E. coli filamentation inducers, primary screen (AID 1178);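 note: growth measured as culture turbidity by optical density at 650 nm; test concentration not given here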; conditions: E. coli DRC39 acrAB, higher = more signal, called active from +8 up or from −8 down
[18] = growth of efflux-deficient E. coli DRC39 – strain DRC39, OD650, 48 h, E. coli filamentation inducers, primary screen (AID 1179);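 note: screen aims at cell division blockers that make cells filament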; conditions: E. coli DRC39 delta-acrAB growth, higher = more signal, called active from +8 up or from −8 down
[19] = viability profiling in RPMI8226 myeloma cells – cell-based, resazurin fluorescence, basal, 24 h, PK04 Diversity Set, profiling panel (AID 1180); conditions: higher = more signal;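 note: RPMI8826 multiple myeloma cell line at 5000 cells per well; test concentration not given here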
[20] = target: E3 ubiquitin-protein ligase XIAP (Homo sapiens) (UniProt P98170); assay: small molecules binding XIAP protein – biophysical, small-molecule microarray, fluorescence 635 nm, primary screen (AID 1181); conditions: higher = more signal;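 note: score merges 667 nm emission and signal to noise over triplicate slides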
E3 ubiquitin-protein ligase XIAP (Homo sapiens), sequence (P98170 whole entry, looked up): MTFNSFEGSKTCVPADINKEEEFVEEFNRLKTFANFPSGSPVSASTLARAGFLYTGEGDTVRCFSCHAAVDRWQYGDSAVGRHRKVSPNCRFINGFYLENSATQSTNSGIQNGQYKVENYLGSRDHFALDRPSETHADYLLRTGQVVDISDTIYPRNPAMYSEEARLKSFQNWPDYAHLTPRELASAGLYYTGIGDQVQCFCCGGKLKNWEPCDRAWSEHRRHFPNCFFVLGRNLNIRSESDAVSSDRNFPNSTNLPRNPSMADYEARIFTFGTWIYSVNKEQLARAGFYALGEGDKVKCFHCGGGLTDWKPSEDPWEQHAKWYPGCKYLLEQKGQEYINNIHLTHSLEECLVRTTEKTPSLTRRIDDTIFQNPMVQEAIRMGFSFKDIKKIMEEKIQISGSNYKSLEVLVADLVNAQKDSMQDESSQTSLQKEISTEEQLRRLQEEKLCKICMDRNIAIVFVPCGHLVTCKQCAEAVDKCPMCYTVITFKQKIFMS

Dihydroorotate dehydrogenase (quinone), mitochondrial (Plasmodium falciparum (isolate 3D7)), sequence (Q08210 whole entry, looked up): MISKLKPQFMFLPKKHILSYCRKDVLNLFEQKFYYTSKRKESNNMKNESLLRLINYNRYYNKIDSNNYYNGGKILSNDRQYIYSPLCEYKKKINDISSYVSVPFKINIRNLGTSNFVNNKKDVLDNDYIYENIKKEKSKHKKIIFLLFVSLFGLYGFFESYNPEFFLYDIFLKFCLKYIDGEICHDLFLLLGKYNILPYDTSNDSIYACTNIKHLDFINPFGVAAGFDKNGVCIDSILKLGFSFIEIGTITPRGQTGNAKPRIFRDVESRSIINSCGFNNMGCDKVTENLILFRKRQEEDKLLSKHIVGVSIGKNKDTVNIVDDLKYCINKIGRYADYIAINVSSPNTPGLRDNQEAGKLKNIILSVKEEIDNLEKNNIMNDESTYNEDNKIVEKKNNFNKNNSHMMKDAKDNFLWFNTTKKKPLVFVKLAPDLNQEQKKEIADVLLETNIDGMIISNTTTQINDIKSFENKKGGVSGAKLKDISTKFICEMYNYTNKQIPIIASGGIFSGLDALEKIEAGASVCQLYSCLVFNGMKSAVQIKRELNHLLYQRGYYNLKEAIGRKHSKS

Compound	z-score [1]	z-score [2]	z-score [3]	z-score [4]	z-score [5]	z-score [6]	z-score [7]	z-score [8]	z-score [9]	z-score [10]	z-score [11]	z-score [12]	z-score [13]	composite z-score [14]	z-score [15]	z-score [16]	z-score [17]	z-score [18]	z-score [19]	composite z-score [20]
COCC(=C=CC[C@@H](O)c1ccc(OCCO)cc1)CCO	1.46	0.376	0.875	0.676	0.786	1.32	0.87 (inactive)	-0.756	-1.1	1.12 (inactive)	1.37	-0.896 (inactive)	1.1 (inactive)	-0.789 (inactive)	0.424 (inactive)	0.453 (inactive)	1.41 (inactive)	1.23 (inactive)	2.08	-0.0949
C=C(/C(=C/C[C@H](OC(=O)c1ccncc1)c1ccccc1OCCO)c1cnc2ccccc2c1)C(C)C	0.0894	-0.253	-0.444	-1.26	-0.906	0.96	-0.482 (inactive)	-0.331	-0.174	1.35 (inactive)	0.495	-0.147 (inactive)	-0.632 (inactive)	-3.77 (inactive)	1.07 (inactive)	-0.07 (inactive)	0.395 (inactive)	0.313 (inactive)	0.262	-0.0771
CCOC(=O)C1=CC[C@@H](c2ccccc2)N(S(=O)(=O)c2ccc(C)cc2)[C@H]1c1cccc(OC)c1	-0.716	-1.41	-0.0906	-0.247	-0.907	2.94	-0.293 (inactive)	0.505	-1.35	0.776 (inactive)	0.0088	2.25 (inactive)	-0.387 (inactive)	-0.777 (inactive)	0.325 (inactive)	1.21 (inactive)	-0.577 (inactive)	0.244 (inactive)	-1.22	-0.022
CCCCC=C[C@@H](NC(=O)c1ccccc1)c1ccccc1	-1.07	-0.417	-1.02	-0.842	-2.29	0.18	-1.04 (inactive)	0.135	-0.434	0.962 (inactive)	-0.35	0.483 (inactive)	0.0386 (inactive)	-0.845 (inactive)	1.43 (inactive)	0.0455 (inactive)	-1.44 (inactive)	-1.29 (inactive)	-0.321	0.0348
CC1CC/C=C\[C@H]2OC34C=CCN(CCN5CCOCC5)C(=O)[C@H]3N(C(C)CO)C(=O)[C@@H]4C2C(=O)O1 (stereo not given in full)	0.956	-0.491	1.2	1.29	-0.143	0.602	0.225 (inactive)	0.0954	-0.722	-0.387 (inactive)	-0.0282	-0.348 (inactive)	-0.0757 (inactive)	-1.44 (inactive)	-0.0711 (inactive)	0.366 (inactive)	-0.0135 (inactive)	0.432 (inactive)	-0.574	-0.0807
COCCOC(=O)N1C(=O)[C@@]2(c3cc(C#CCC(C(=O)OC)C(=O)OC)ccc31)[C@H](c1ccc(OCCO)cc1)N1[C@H](c3ccccc3)[C@H](c3ccccc3)OC(=O)[C@H]1[C@@H]2C(=O)Nc1nc2ccccc2s1	0.705	0.694	0.278	-0.518	-0.312	-2.91	0.578 (inactive)	-1.01	-1.29	0.108 (inactive)	1.13	1.05 (inactive)	0.814 (inactive)	-1.53 (inactive)	3.58 (inactive)	3.24 (inactive)	1.18 (inactive)	0.901 (inactive)	-1.15	0.0506
C=C(C)C1CCC(C(O)C2C=CC3C(=O)N(C)C(=O)C3N2Nc2cc(OC)c(OC)c(OC)c2)CC1 (stereo not given)	-1.13	-1	-0.273	-0.989	-0.0317	-0.648	-0.696 (inactive)	-0.354	-0.549	-0.404 (inactive)	-1.15	0.552 (inactive)	-0.901 (inactive)	-0.896 (inactive)	0.971 (inactive)	0.065 (inactive)	-0.274 (inactive)	-0.379 (inactive)	-1.27	0.153
COCCCNC(=O)[C@@]1(c2ccc([N+](=O)[O-])cc2)CC(=O)N(CC23CC4CC(CC(C4)C2)C3)[C@@H]1c1ccc(CO)cc1I	-1.28	-0.64	-2.75	-3.75	-4.35	2.16	-1.23 (inactive)	-1.02	-1.81	-2.76 (inactive)	-2.61	1.02 (inactive)	-3.15 (inactive)	1.11 (inactive)	0.457 (inactive)	2.43 (inactive)	-0.0284 (inactive)	-0.107 (inactive)	-3.52	0.144
COc1cc2c(cc1O)C(c1ccc(CN3CCCC3)cc1)N(C)CC2 (stereo not given)	0.105	-0.582	0.339	0.752	0.0578	0.224	0.585 (inactive)	0.224	-0.699	-1.18 (inactive)	-0.392	0.447 (inactive)	-1.36 (inactive)	-0.65 (inactive)	-0.255 (inactive)	0.697 (inactive)	0.0615 (inactive)	0.382 (inactive)	-0.891	0.415

From PubChem BioAssay
